Rows were chosen to be rich in hits. Some 1.2% of all compounds tested hit in one or more screens of this group.
PfHsp40 yeast: restores yeast growth despite PfHsp40 toxicity; S. cerevisiae expressing PfHsp40, growth rescue, ATP luminescence; growth rescue, % at 12.5 µM; 340,000 compounds, 0.68% hits; AID 504582; in the data active means growth rescue above about 28%, passing the limit was not always enough; inconclusive means no clear call, values can overlap the other calls;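 further: yeast W303a lacking pdr1 and pdr3 grown in galactose medium; growth measured after three days at 30 °C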
RN4220 kill: S. aureus RN4220 growth inhibition. OD600, 16 h. inhibition, % (concentration not given with the values). 330,000 compounds, 0.33% hits. AID 1259311; in the data active means inhibition above about 85%;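 further: plate controls were untreated cells for no effect and reference antibiotic for full effect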
Mtb bLac sens: beta-lactam sensitization of Mtb H37Rv | 330,000 compounds, 0.27% hits | M. tuberculosis H37Rv growth with meropenem, percent inhibition | AID 434955 | inhibition, % at 25 µM; call rule not given here;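 further: growth measured after seven days incubation then overnight dye step; 0% = bacteria only wells and 100% = bacteria with antibiotic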
Vc quorum ag: inducers of Vibrio cholerae quorum light production without autoinducers; V. cholerae BH1578 lux reporter, luminescence, 6 h; activation, % at 18.7 µM; 350,000 compounds, 0.16% hits; in the data active means activation mostly above about 9.7%, no sharp cut-off; inconclusive means no clear call, values can overlap the other calls; inactive means mostly below about 3.7%
ugtP null kill: kills S. aureus RN4220 lacking UgtP; S. aureus RN4220 ugtP deletion, OD600 growth, 16 h; growth inhibition, % (no concentration beside the values); 330,000 compounds, 0.54% hits; in the data active means growth inhibition above about 68%;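 further: plate controls were untreated wells for no effect and antibiotic for full effect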
* marks the source's active call; other numbers are inactive results.

How did O=C(NC1CCS(=O)(=O)C1)c1ccc2c(c1)OCO2 (stereo unspecified) do in these assays?
PfHsp40 yeast: 44*; RN4220 kill: 5; Mtb bLac sens: -11; Vc quorum ag: inactive; ugtP null kill: -4

Results for CC(C)Oc1ccccc1C=NNc1ccccc1[N+](=O)[O-] ?
RN4220 kill: -12; ugtP null kill: -20

Results for COc1ccc(CCNC2=C(Cl)C(=O)N(CCc3ccccc3)C2=O)cc1OC ?
PfHsp40 yeast: 4; RN4220 kill: -1; Mtb bLac sens: -3; Vc quorum ag: inactive; ugtP null kill: 6

How did O=C1CN(CC(=O)N2CCOCC2)c2ccccc2O1 do in these assays?
Mtb bLac sens: 97

How did O=C(NCCCNc1ccc(C(F)(F)F)cc1[N+](=O)[O-])c1ccc(Cl)cc1 do in these assays?
PfHsp40 yeast: 471*; RN4220 kill: 5; Mtb bLac sens: 4; Vc quorum ag: -2; ugtP null kill: -20

What do the screens show for `CCOc1ccc(NN=C(C#N)C(N)=O)cc1`?
RN4220 kill: 4; ugtP null kill: 1

Results for O=C(Nc1nnc(-c2ccccc2Cl)o1)c1ccc(S(=O)(=O)N2CCCCCC2)cc1 ?
RN4220 kill: 100*; Mtb bLac sens: 95; ugtP null kill: 96*

Results for Cc1ccc(-n2nc(C)cc2Nc2ncc(Cl)cc2Cl)cc1 ?
PfHsp40 yeast: 93*; RN4220 kill: 8; Mtb bLac sens: 5; Vc quorum ag: 0; ugtP null kill: 3

What do the screens show for `COC(=O)c1ccc(/C=C/c2ccc3cccc(OC(C)=O)c3n2)cc1`?
PfHsp40 yeast: 140*; RN4220 kill: -3; Mtb bLac sens: 95; Vc quorum ag: 0; ugtP null kill: -13

What do the screens show for `Cc1ccc(-c2c(C#N)c(N)nc3c2CCCCC3)o1`?
PfHsp40 yeast: 0; RN4220 kill: 9; Mtb bLac sens: 42; Vc quorum ag: -1; ugtP null kill: -8

What do the screens show for `CC(=O)NC(c1cccs1)c1cc([N+](=O)[O-])c2cccnc2c1O` (stereo unspecified)?
PfHsp40 yeast: 243*; RN4220 kill: 53; Mtb bLac sens: 16; Vc quorum ag: 0; ugtP null kill: 39

Results for O=C(Nc1nnc(-c2ccc(F)cc2)o1)c1cc(Cl)sc1Cl ?
PfHsp40 yeast: -1; RN4220 kill: 100*; Mtb bLac sens: 95; Vc quorum ag: 0; ugtP null kill: 99*

What do the screens show for `O=C(NN=Cc1ccc([N+](=O)[O-])cc1)c1ccncc1`?
PfHsp40 yeast: -2; RN4220 kill: -1; Vc quorum ag: -4; ugtP null kill: 6

Results for COC(=O)[C@@]1(Cc2ccc(OC)cc2)C2c3cc(C(=O)N(C)C)n(Cc4ccc(OC(F)(F)F)cc4)c3CC2CN1C(=O)c1ccccc1 (stereo partly specified) ?
RN4220 kill: 28; ugtP null kill: 37

What do the screens show for `O=C(NCc1ccccc1)C1=CC(c2ccc(Br)cc2)CC(OCCCCO)O1` (stereo unspecified)?
RN4220 kill: 1; ugtP null kill: -9

Results for FC(F)(F)c1ccc2c(c1)N(CCCN1CCN(CCCl)CC1)c1ccccc1S2 ?
PfHsp40 yeast: -2; RN4220 kill: 100*; Mtb bLac sens: -1; Vc quorum ag: 0; ugtP null kill: 101*

What do the screens show for `O=c1ccc2cc3c([nH]c4ccc(Br)cc43)oc-2c1O`?
PfHsp40 yeast: 228*; RN4220 kill: 8; Mtb bLac sens: 26; Vc quorum ag: 0; ugtP null kill: 0

How did COc1cc2c(cc1OC)C(=O)N1C3c4cc(Cl)ccc4OCC3C(c3ccccc3)[C@]1(C)C(=O)N2 (stereo partly specified) do in these assays?
RN4220 kill: -6; ugtP null kill: -9

What do the screens show for `COC(=O)C1=C(c2ccc(F)cc2F)CC2CCC1N2C(=O)N1CCC(C)CC1` (stereo unspecified)?
RN4220 kill: 2; ugtP null kill: 0

Results for O=C(CN1c2ccccc2Sc2ccccc21)NNC(=S)Nc1ccc(Cl)cc1 ?
PfHsp40 yeast: 75*; RN4220 kill: -5; Mtb bLac sens: 2; Vc quorum ag: inactive; ugtP null kill: -5

What do the screens show for `COc1cnn(-c2ccccc2)c(=O)c1SCc1ccc(Cl)cc1Cl`?
PfHsp40 yeast: 88*; RN4220 kill: -11; Mtb bLac sens: -8; Vc quorum ag: 0; ugtP null kill: 10

Results for COc1cccc(OCc2cc(C(=O)N3CCN(C)C(c4ccccc4)C3)no2)c1 (stereo unspecified) ?
PfHsp40 yeast: 149*; RN4220 kill: 0; Mtb bLac sens: 17; Vc quorum ag: -3; ugtP null kill: 5

How did Cn1nnnc1NCc1cccc(Cl)c1 do in these assays?
PfHsp40 yeast: 1; RN4220 kill: 0; Mtb bLac sens: -10; Vc quorum ag: 2; ugtP null kill: 2

Results for Cc1ccc(S(=O)(=O)NN=Cc2ccc([N+](=O)[O-])o2)cc1 ?
RN4220 kill: 8; ugtP null kill: 36

High-throughput results: PubChem BioAssay, several laboratories
